Bioassay records as filed in PubChem.
Sampled rows, rich in hits. Any-hit rate of the full collection: about 2.3%.
CHT inh: inhibitors of human choline transporter CHT | CHT-expressing cells, membrane potential dye, choline response; active compounds read low | B-score at 10 µM | 0.86% of 310,000 active | AID 488975, 2010;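 active = B-score over 3 SD under the library average, and starting fluorescence ratio not unusually high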;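 note: choline stimulus applied at its EC90 after an EC20 pre-addition; B-score computed on integrated fluorescence ratio after choline addition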
ANO1 block: TMEM16A chloride channel inhibitors, primary screen, cell-based, HTS; HEK293 TMEM16A/YFP iodide influx fluorescence, ionomycin; normalized B-score (activity score, 25-100; higher = stronger inhibition) at 10 µM; 1.2% of 310,000 active; AID 588511, 2011;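 active = ratio plate-corrected score three or more library SD toward inhibition, starting fluorescence score within five deviations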;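 note: score derived from kinetic fluorescence span divided by baseline fluorescence per well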
Target sequence (Q8BHY3 whole entry, looked up): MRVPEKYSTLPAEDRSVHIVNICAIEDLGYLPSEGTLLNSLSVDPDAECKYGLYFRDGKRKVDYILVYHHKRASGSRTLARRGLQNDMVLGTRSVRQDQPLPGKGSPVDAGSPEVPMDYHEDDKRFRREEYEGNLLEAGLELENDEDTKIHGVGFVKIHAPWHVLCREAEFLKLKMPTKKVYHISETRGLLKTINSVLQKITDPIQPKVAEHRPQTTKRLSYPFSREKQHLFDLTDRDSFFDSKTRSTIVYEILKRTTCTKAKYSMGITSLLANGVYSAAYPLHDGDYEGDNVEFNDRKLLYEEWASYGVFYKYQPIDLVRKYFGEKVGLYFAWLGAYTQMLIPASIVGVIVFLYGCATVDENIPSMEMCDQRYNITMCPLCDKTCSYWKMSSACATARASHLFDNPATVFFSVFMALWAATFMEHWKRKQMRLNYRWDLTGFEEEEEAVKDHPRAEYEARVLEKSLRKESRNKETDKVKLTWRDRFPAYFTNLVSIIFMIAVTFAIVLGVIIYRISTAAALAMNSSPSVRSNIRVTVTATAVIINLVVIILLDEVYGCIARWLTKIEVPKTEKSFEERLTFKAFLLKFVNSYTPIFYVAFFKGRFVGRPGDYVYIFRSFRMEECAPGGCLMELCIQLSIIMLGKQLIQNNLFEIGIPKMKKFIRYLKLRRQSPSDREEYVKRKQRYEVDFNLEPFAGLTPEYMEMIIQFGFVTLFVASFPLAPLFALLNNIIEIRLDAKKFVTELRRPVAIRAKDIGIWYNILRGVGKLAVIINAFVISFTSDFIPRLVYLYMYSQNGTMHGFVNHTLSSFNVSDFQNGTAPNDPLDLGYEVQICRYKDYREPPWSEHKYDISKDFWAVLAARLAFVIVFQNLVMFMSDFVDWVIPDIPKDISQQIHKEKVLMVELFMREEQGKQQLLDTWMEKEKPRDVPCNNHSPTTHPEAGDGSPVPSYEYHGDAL
CHT allo act: CHT positive allosteric modulators, primary screen, cell-based, membrane potential dye, choline EC20; CHT-expressing cells; active compounds read high; LV-AA mutant CHT in HEK293 cells; High affinity choline transporter 1 (Homo sapiens), Q9GZV3; 0.49% of 310,000 active; B-score at 10 µM;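 active = initial fluorescence not abnormally high and integrated response B-score, plate-corrected, over 3 SD above library mean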
ANO1 activ: TMEM16A chloride channel activators or potentiators, primary screen, cell-based, HTS; Anoctamin-1 (Mus musculus), Q8BHY3; HEK293 TMEM16A/YFP-H148Q/I152L, iodide quench fluorescence; active compounds read low; B-score at 10 µM; 0.3% of 340,000 active; AID 623877, 2012;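 active = fluorescence-ratio B-score plate-corrected deviation score at least 3 library SD below zero, with starting fluorescence score within 5 deviations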;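 note: channel opened by trigger with iodide after compound preincubation; score built on the fluorescence ratio of max minus min over baseline; more negative score means more quench and so TMEM16A activation or potentiation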
An asterisk follows results filed as active; i = inactive; . = no result given.

SMILES	CHT inh	ANO1 block	CHT allo act	ANO1 activ
CCCSc1cc(N2CCCC2)nc(-c2ccccc2)n1	i	i	i	-26*
Cc1cccc(NS(=O)(=O)c2ccc(C(=O)NCC(c3ccco3)N3CCCCC3)cc2)c1C (configuration not stated)	i	i	i	i
COc1cc([N+](=O)[O-])cc(/C=C2/SC(=S)N(Cc3ccccc3)C2=O)c1O	-5.8*	i	i	i
Cc1cccc(C)c1NC(=O)COC(=O)CN1C(=O)C2CCCCC2C1=O (configuration not stated)	.	.	.	i
CN(CCO)C(=O)C(c1ccccc1)c1ccccc1	i	i	i	i
CN1CCc2c(n(CC(O)CNCc3ccccc3)c3ccccc23)C1=O (configuration not stated)	i	i	i	i
CNc1nc2[nH]c(=O)c3c(c2s1)OC(N)=C(C#N)C3c1ccccc1 (configuration not stated)	i	i	i	i
COc1ccc(CCNC(=O)c2cc(COc3c(C)cccc3C)on2)c(OC)c1	i	i	i	i
O=C(Cc1cccs1)Nc1ccccc1F	i	i	i	i
COc1ccc(N(C)C(=O)c2cc3c(s2)-c2ccccc2OC3)c(OC)c1	i	i	i	i
COc1cc2oc3ccccc3c2cc1N(CC(=O)N1CCCCC1)S(=O)(=O)c1ccc(C)cc1	i	i	i	-29*
CN(CC(=O)Nc1cccc(S(=O)(=O)N2CCCC2)c1)CC(=O)Nc1ccc(F)c(F)c1F	.	.	.	i
N#C/C(=C/c1ccc(O)c([N+](=O)[O-])c1)C(=O)Nc1ccccc1	i	25*	i	i
COc1cc(N)c2ncccc2c1Cl	.	.	.	i
COc1cc(S(=O)(=O)Nc2ccc(C)cc2)ccc1N=Cc1c(C)[nH]n(-c2ccc(C)cc2)c1=O	i	i	i	i
CCn1c(=O)c(C(=O)Nc2nc3ccccc3[nH]2)c(O)c2ccccc21	i	i	i	-7.8*
CCCCCCCCNC(C)C(O)c1ccc(SC(C)C)cc1 (configuration not stated)	i	25*	i	i
CCC(C)n1c(=N)c(C#N)cc2c(=O)n3ccccc3nc21 (configuration not stated)	i	i	i	i
Cc1cccc(C)c1OCC(=O)Nc1cccc(NC(=O)c2ccco2)c1	i	100*	i	i
CC(C)c1nc2oc3c(NCC4CCCO4)ncnc3c2c2c1CCC2 (configuration not stated)	i	i	i	i
COc1cccc(CN(C)C(=O)CCN=C2NS(=O)(=O)c3ccccc32)c1	.	.	.	i
Cc1nn2c3ccccc3n(C)c2nc1=O	i	i	i	i
O=C(NC(c1cccnc1)C(F)(F)F)c1cc(COc2ccc3c(c2)CCCC3)on1 (configuration not stated)	i	25*	i	i
COC(=O)c1ccc(NC(=O)COC(=O)COc2cccc3c2OC(C)(C)C3)cc1	.	.	.	i
CS(=O)c1nc(-c2ccc(Br)cc2)cc(-c2ccccc2)c1C#N (configuration not stated)	i	100*	i	i
SMILES	CHT inh	ANO1 block	CHT allo act	ANO1 activ
COc1ccc(S(=O)(=O)N2CCC(C(=O)NCCC(=O)Nc3nccs3)CC2)cc1	i	i	i	i
O=Cc1c[nH]c2ccc(C(=O)c3ccccc3)cc12	i	i	i	i
CCOc1ccc(OCCCC(=O)N2CCN(S(=O)(=O)c3ccccc3C#N)CC2)cc1	.	.	.	i
Cc1nn2c3ccccc3n(Cc3ccccc3)c2nc1=O	i	i	i	-20*
Cc1[nH]c2ccccc2c1C(=O)C(=O)NC1CC1	i	i	i	i
CCN(CC)c1ccc(C(=C2C=CC(=[N+](CC)CC)C=C2)c2ccc(N(CC)CC)cc2)cc1	.	.	.	-6.6*
O=[N+]([O-])c1ccc(Sc2cccc[n+]2[O-])c2nonc12	.	.	.	-4.9*
CN(C)c1ccc(P(=O)(OCc2ccccc2)C(O)c2ccncc2)cc1 (configuration not stated)	i	25*	i	i
CN(C(=O)COC(=O)c1ccc(Cl)c(S(=O)(=O)NCc2ccccc2)c1)C1CCS(=O)(=O)C1 (configuration not stated)	.	.	.	i
C/C(=N\Nc1ccc([N+](=O)[O-])cc1)c1ccc(C#N)cc1	i	i	i	i
Cc1nn(-c2cccc(Cl)c2)c2nc(C(F)(F)F)[nH]c(=O)c12	i	100*	i	i
COc1ccc(-c2sc3ccccc3c2C#CCO)cc1	i	25*	i	i
Oc1ccc(CCNc2ncnc3ccc(Cl)cc23)cc1	i	100*	i	i
Cc1ccc(S(=O)(=O)N2CCC(=O)N(C(COCc3ccc(C(F)(F)F)cc3)Cc3ccccc3)CC2)cc1 (configuration not stated)	i	i	i	-34*
COc1ccc(Nc2nc(N3CCN(C)CC3)nc3ccccc23)c(OC)c1	i	i	i	i
Cc1cc(NC2CCCCC2)nc(NCc2ccccc2)n1	i	100*	i	i
CC(O)[C@H]1CNCCN1CCc1cccc(F)c1 (some centres not stated)	i	i	i	-15*
CSC1=NSC2=NC(=O)/C(=C\c3cccs3)C(=N)N12	i	100*	i	i
COc1ccc(OC)c(C(=O)CN2CCN(S(=O)(=O)c3ccc(Br)cc3)CC2)c1	-6.5*	i	i	i
O=C(CSc1nnc(Cn2nnc3ccccc32)o1)N(Cc1ccc(F)cc1)c1ccccc1	i	25*	i	i
Cc1ccc(S(=O)(=O)NNC(=O)Nc2ccc(Cl)cc2)cc1	i	i	i	i
O=C(Cn1nc(-c2ccccc2Cl)ccc1=O)Nc1ccc(Br)cc1	i	i	i	-30*
O=C(NC(=S)NNC(=O)c1ccco1)c1ccc(Br)cc1	i	i	i	i
Cc1cc[n+](Cc2ccc([N+](=O)[O-])cc2)cc1	i	i	i	i
O=C(CSCc1ccc(Cl)cc1)Nc1cc([N+](=O)[O-])ccc1O	-8.1*	i	i	i
CC1(C)Cc2ccccc2-c2nnc(SCc3ccccc3)n21	i	i	i	i
